# In PubChem BioAssay AID1276 (Columbia University Molecular Screening Center, 2008):
# The campaign covered roughly 190,000 compounds. About 2,000 (1.1%) were called active. For the sample, actives were picked, then their nearest neighbours and some compounds at random. A number with no mark means an inactive call.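 Rule for the calls: active = activation above a set limit, based on mean plus 3 SD of controls (cut at about 140% in these data); inconclusive = one replicate above the limit, the other below; inactive = the rest.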
# Assay: activators of APP 5'UTR luciferase reporter, primary screen, SH-SY5Y cells (AID 1276)
# Settings: SH-SY5Y APP 5'UTR luciferase reporter, luminescence; at 2 µM; hits give high values; zero percent = DMSO vehicle wells
row,SMILES,activation
1,CC(NC(=S)Nc1ccc(OC(F)F)cc1)c1ccc(F)cc1 (stereo not drawn),-4.54%
2,Cc1nn(Cc2ccc(F)cc2)c(C)c1NC(=O)c1cccnc1Cl,10.3%
3,COc1ccccc1-c1cc(C(=O)N2CCCCC2)no1,113%
4,Cc1cc(C)n(CCNCc2c(C(=O)N3C[C@@H](C)O[C@@H](C)C3)nc3ccc(Cl)cn23)n1,13.1%
5,c1csc(-c2nc(-c3ccncc3)no2)c1,55.4%
6,CCOc1ccc2cc(C#N)c(SCC(=O)OC)nc2c1,159% (active)
7,COc1ccc(-n2nnnc2-c2nc3ccccc3s2)cc1,237% (active)
8,CC(=O)Nc1ccc(-c2csc(NC(=O)Nc3ccccc3)n2)cc1,-14.7%
9,O=C(NNS(=O)(=O)c1ccc(F)cc1)c1cnccn1,3.72%
10,COc1ccccc1N1CC(O)=C(c2nc3ccccc3s2)C1=N,1.68%
11,Cc1cc(C)nc(Nc2cc([N+](=O)[O-])ccc2C)n1,-6.89%
12,CC(=O)c1ccc(S(=O)(=O)Nc2ccc(C(=O)NCC(c3ccccc3)N(C)C)cc2)cc1 (stereo not drawn),-1.54%
13,Cc1cc(C)c2nc(NC(=O)c3ccc4c(c3)OCO4)sc2c1,-8.57%
14,COc1ccc(-c2nnc(SCC(=O)c3cccs3)o2)c(OC)c1,142% (active)
15,OCCNc1nc2ccccc2[nH]1,16.1%
16,Cc1cc(Cl)ccc1OCc1nc(-c2ccncc2)no1,95.7%
17,CCn1c(SCc2cc(=O)n3ccsc3n2)nc2ccccc21,-4.54%
18,O=c1c2c(nc3cc(-c4cccc(Cl)c4)[nH]n13)CCCC2,158% (active)
19,COc1ccc2oc(-c3cccc(NC(=O)CSc4ccc(Cl)cc4)c3)nc2c1,48.5%
20,N#Cc1c(-c2ccc(Cl)cc2)c2c([nH]c1=S)CCCC2,15.9%
21,CCCCc1nnc(NC(=O)CSc2nc(N)cc(=O)[nH]2)s1,-0.9%
22,O=C(/C=C/c1ccc(OCc2c(F)cccc2Cl)cc1)N1CCOCC1,12.2%
23,Cc1ccc(OCC(=O)Nc2ccc(S(=O)(=O)Nc3ccccn3)cc2)cc1,0.31%
24,Cc1cc(C)n(-c2ccc(C(=O)O)cc2[N+](=O)[O-])n1,-4.56%
25,Cc1cccc(NC(=O)Nc2ccc3c(c2)OCO3)n1,137% (active)
26,C=CCn1c(CCNC(=O)c2cccs2)n[nH]c1=S,-1.77%

row,SMILES,activation
1,CC(=O)n1cc([C@H]2C=C(C(=O)N3CCOCC3)O[C@@H](OCc3ccc(CO)cc3)C2)c2ccccc21,3.91%
2,Cc1cccc(C)c1Nc1nnc(SCC(=O)Nc2sccc2C#N)s1,-9.91%
3,S=C(NCc1ccco1)Nc1ccc2c(c1)OCCO2,18.6%
4,CC(C)n1c(O)c(N=Nc2ccccn2)c2ccccc21,3.63%
5,O=C(Nc1ccc(Oc2ccccc2)cc1)c1ccco1,163% (active)
6,O=C(O)c1ccc(N/N=C/c2cn(-c3ccccc3)nc2-c2cccs2)cc1,140% (active)
7,Cc1ccc(NC(=O)c2csc3c2CCCC3)cc1,232% (active)
8,C/C(=C\C(=O)c1ccc(Br)cc1)N1CCCCC1,-20.4%
9,O=C(Nc1ccc2c(c1)CCC2)c1ccc(Br)s1,208% (active)
10,O=C(COC(=O)[C@H](Cc1ccccc1)NC(=O)c1cccs1)Nc1cc(F)ccc1F,12.5%
11,CCC(=O)N(Cc1cc2ccccc2[nH]c1=O)c1ccc(OC)cc1,-4.49%
12,CCOc1ncccc1C(=O)OCc1cn2cc(Cl)ccc2n1,-0.86%
13,COc1ccc(S(=O)(=O)N(C)C)cc1NC(=O)CSc1ncccn1,-3.15%
14,CCCC(=O)Nc1cccc(-c2cn3ccsc3n2)c1,20.7%
15,CC(C)c1nc(-c2ccccn2)no1,7.91%
16,COc1ccc(OCCNS(=O)(=O)Cc2ccccc2)cc1,8.23%
17,CNc1nc(Nc2ccc(C)c(Cl)c2)nc(N)c1[N+](=O)[O-],153% (active)
18,O=C(O)CCCCc1nc2ccccc2s1,-11.6%
19,C(=N\Nc1ccc2ccccc2n1)/c1ccc2c(c1)OCO2,227% (active)
20,COc1cc([N+](=O)[O-])ccc1NC(=O)CN1CCCC1,-0.5%
21,CN1CCN(/N=C2/C(=O)Nc3ccc([N+](=O)[O-])cc32)CC1,13.5%
22,Cc1nn(-c2ccc([N+](=O)[O-])cc2)c(N)c1-c1ccccc1,152% (active)
23,COc1ccc(C(=O)Nc2ccc3c(c2)OCO3)cc1OC,35.6%
24,COC(=O)CN1C(=O)N/C(=C/c2ccc(OC)c(C)c2OC)C1=O,-21.7%
25,c1ccc(C2=Nc3cccc4cccc(c34)N2)cc1,-8.18%
26,O=C(Nc1nc2ccc(S(=O)(=O)N3CCCC3)cc2s1)C1CCCO1 (stereo not drawn),2.99%

row,SMILES,activation
1,Cc1cc(C)n(Cc2cnc(N3CCOCC3)s2)n1,22.6%
2,CN1CCN(c2nc(Nc3ccc(O)cc3)nc3ccccc23)CC1,18.9%
3,CC(=O)Nc1ccc(S(=O)(=O)N2CCN(c3ccc([N+](=O)[O-])c(NCCN4CCOCC4)c3)CC2)cc1,-6.4%
4,NC(=O)Cc1ccc2sc(-c3ccccc3)nc2c1,140% (active)
5,CN(C)CCN=c1cc(-c2ccccc2)oc2ccc(Cl)cc12,158% (active)
6,Cc1cc(C(=O)COC(=O)C2CC2)c(C)n1-c1ccc(F)cc1,145% (active)
7,O=c1c2c(nc3nc[nH]n13)CCC2,3.94%
8,O=C(NNC(=S)NCc1ccco1)C(c1ccccc1)c1ccccc1,19.5%
9,CCc1ccc(NC(=O)N2CCN(c3ccccc3)CC2)cc1,1.57%
10,O=[N+]([O-])c1ccccc1N/N=C1\CCc2ccccc21,120%
11,CCOC(=O)c1cc2c(=O)[nH]c(C(Cl)(Cl)Cl)nc2o1,5.69%
12,COc1cc(/C=N/NC(=O)c2cc(C)n(-c3ccc(F)cc3)c2C)cc(OC)c1O,0.41%
13,O=C(Nc1ccc(NC(=O)c2cccs2)cn1)c1ccco1,148% (active)
14,O=C(NNc1ncnc2c1cnn2-c1ccccc1)c1ccco1,6%
15,CCOC(=O)CSC1=N/C(=C/c2ccc(-n3cncn3)cc2)C(=O)N1C(C)=O,-12%
16,O=C(NCCOc1ccccc1)c1ccccc1,123%
17,COc1ccc(Br)cc1C(=O)NC(=S)Nc1cc(-c2nc3ccccc3[nH]2)ccc1C,21.4%
18,O=C(O)Cc1sc(-c2ccc(C(=O)O)cc2)nc1-c1ccccc1,19.5%
19,Cc1coc(C)c1C(=O)CC1(O)C(=O)N(C)c2ccc(Cl)cc21 (stereo not drawn),12.3%
20,Cc1ccc(S(=O)(=O)/N=C(/Nc2ccc3[nH]c(=O)[nH]c3c2)c2ccccc2)cc1,-13.5%
21,CC(C)c1nc2sc3c(c2c(=O)n1N)CC(C)(C)OC3,17.6%
22,CCOC(=O)c1sc(NC(=O)c2ccncc2)nc1C,7.58%
23,CCOc1cccc(-n2nnnc2-c2ccc(OC)cc2)c1,-65.8%
24,COc1cccc(/C(C)=N/Nc2ncc(Cl)cc2Cl)c1,24.9%
25,COCCSc1nnc(NC(=O)c2cc(OC)c(OC)cc2[N+](=O)[O-])s1,5.07%
26,O=C(CSc1nnc(SCc2ccc(Cl)cc2)s1)N/N=C/c1ccccc1Cl,-2.73%

row,SMILES,activation
1,CCOC(=O)c1ccc(NC2Nc3cc(C)nn3S2)cc1 (stereo not drawn),4.66%
2,COc1ccc(-c2nc(-c3ccccc3)no2)c(OC)c1,139% (active)
3,COc1ccc(C2CC(c3cccs3)=Nc3ccccc3S2)cc1OC (stereo not drawn),2.96%
4,CC(O)C(NS(=O)(=O)c1ccc(Cl)cc1)C(=O)OCc1cc([N+](=O)[O-])cc2c1OCOC2 (stereo not drawn),22.7%
5,Cc1c(C2=CCN(S(=O)(=O)c3ccc(Cl)cc3)CC2)c2ccccc2n1C,-2.27%
6,C/C(CC(=O)Nc1ccc(Cl)cc1)=N\NC(=O)C(=O)NCCO,6.46%
7,O=C(Nc1cccc(O)c1)c1ccc(C(=O)c2ccccc2)o1,155% (active)
8,COc1ccccc1CNC(=O)c1ccc(SC)cc1OC,-5.82%
9,O=C(Nc1ccc(N2CCOCC2)cc1)c1ccc(-c2ccccc2[N+](=O)[O-])o1,17.6%
10,CC1(C)CC(=O)C=C(N2CCOCC2)C1,6.79%
11,CN1C(=O)/C(=C\c2ccc(-c3ccccc3)o2)SC1=S,5.23%
12,Cc1cccc(OCCC(=O)Nc2cc(S(=O)(=O)N3CCCCC3)ccc2N2CCOCC2)c1,11.1%
13,CCOCCCN(C(=O)Cn1nnc(-c2ccc(OC)c(OC)c2)n1)C(CC)C(=O)NC1CCCC1 (stereo not drawn),7.01%
14,C/C(=N\Nc1nc2ccccc2[nH]1)c1cccs1,150% (active)
15,O=C(CN1CCN(c2ncccn2)CC1)Nc1ccccc1C(F)(F)F,-6.86%
16,O=C(COC(=O)CNS(=O)(=O)c1ccccc1)NC12CC3CC(CC(C3)C1)C2,0.34%
17,O=C(NC1CCCC1)c1ccc(Br)s1,-4.11%
18,COc1c(Cl)cc(C(=O)Nc2ccc(Cl)cn2)cc1Cl,34.7%
19,COc1ccc(OC)c(Nc2nc(-c3ccc(O)c(O)c3)cs2)c1,-40.2%
20,NNC(=O)c1cnn(-c2ccccc2)c1C(F)(F)F,15.9%
21,Cc1cc([N+](=O)[O-])ccc1NC1CCCC1,-0.84%
22,CCCCOc1ccc(-c2nnc(-c3ccco3)o2)cc1,136% (active)
23,O=C(O)c1ccc2c(c1)C(=O)N(c1ccc(/C=C/C(=O)c3ccccc3)cc1)C2=O,19.3%
24,Cc1ccc2nsnc2c1S(=O)(=O)N1CCCC1C(=O)O (stereo not drawn),-2.44%
25,COc1ccc2nc(SCc3ccccc3)nc(C)c2c1,170% (active)
